Inhibition data for 17 compounds are collected here from ChEMBL document CHEMBL1961873, “Compounds: GSK PKIS; Assays: Nanosyn kinase panel” (2012).

The target of assay [1] is Dual specificity protein kinase CLK3 (Homo sapiens) (UniProt P49761). Conditions: at 1 µM.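 Also: each value is the mean inhibition of CLK3.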
The target of assay [2] is Dual specificity tyrosine-phosphorylation-regulated kinase 1A (Homo sapiens) (UniProt Q13627). To be noted: at 0.1 µM.
Assay [3] has the same target. Conditions: at 1 µM.
For assay [4], the target named is Dual specificity tyrosine-phosphorylation-regulated kinase 1B (Homo sapiens) (UniProt Q9Y463). To be noted: at 0.1 µM.
Assay [5] has the same target. Conditions: at 1 µM.
Assay [6] deals with T1, Dual specificity tyrosine-phosphorylation-regulated kinase 2 (Homo sapiens) (UniProt Q92630).
T1 sequence (whole entry): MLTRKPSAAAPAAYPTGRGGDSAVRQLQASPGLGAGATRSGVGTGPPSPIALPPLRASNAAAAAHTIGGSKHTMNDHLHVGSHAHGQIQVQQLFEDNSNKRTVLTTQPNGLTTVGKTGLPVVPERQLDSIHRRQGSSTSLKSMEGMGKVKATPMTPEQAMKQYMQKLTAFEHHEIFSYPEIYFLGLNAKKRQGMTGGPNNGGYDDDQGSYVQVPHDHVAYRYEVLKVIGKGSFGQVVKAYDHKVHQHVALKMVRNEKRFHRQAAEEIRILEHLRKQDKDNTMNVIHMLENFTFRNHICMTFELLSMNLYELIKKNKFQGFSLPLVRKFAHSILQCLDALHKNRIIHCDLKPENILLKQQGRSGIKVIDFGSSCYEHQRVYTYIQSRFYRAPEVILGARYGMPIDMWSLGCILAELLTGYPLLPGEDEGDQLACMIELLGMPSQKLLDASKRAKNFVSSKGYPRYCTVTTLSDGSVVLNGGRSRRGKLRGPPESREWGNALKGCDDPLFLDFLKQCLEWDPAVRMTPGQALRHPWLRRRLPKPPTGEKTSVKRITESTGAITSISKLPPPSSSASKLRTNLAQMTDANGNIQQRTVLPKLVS
To be noted: at 0.1 µM.

The target of assay [7] is T1, Dual specificity tyrosine-phosphorylation-regulated kinase 2 (Homo sapiens). To be noted: at 1 µM.
Assay [8] deals with Glycogen synthase kinase-3 alpha (Homo sapiens) (UniProt P49840). To be noted: at 0.1 µM.
Assay [9] shares this target. Conditions: at 1 µM.
For assay [10], the target named is Glycogen synthase kinase-3 beta (Homo sapiens) (UniProt P49841). Conditions: at 0.1 µM.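 Also: values are mean percent inhibition of GSK3B activity, from the GSK Published Kinase Inhibitor Set (PKIS) screening dataset.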

As usually defined, the inhibition is the change of the read-out against control, counted positive when it falls.

Chain of Glycogen synthase kinase-3 alpha (Homo sapiens) (P49840 2-483 limits assumed): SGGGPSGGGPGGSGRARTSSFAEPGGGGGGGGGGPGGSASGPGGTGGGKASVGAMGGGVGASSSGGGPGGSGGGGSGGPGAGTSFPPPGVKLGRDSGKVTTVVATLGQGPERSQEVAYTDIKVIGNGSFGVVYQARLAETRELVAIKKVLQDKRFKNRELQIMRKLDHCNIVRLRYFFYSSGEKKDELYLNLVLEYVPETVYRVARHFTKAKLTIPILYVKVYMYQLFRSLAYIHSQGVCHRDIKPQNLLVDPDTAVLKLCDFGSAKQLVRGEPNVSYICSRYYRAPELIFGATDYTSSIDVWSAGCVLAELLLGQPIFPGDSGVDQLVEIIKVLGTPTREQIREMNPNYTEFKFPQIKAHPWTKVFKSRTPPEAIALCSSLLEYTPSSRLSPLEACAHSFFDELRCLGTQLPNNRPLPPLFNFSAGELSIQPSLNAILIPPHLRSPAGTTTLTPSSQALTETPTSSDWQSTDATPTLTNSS
Chain of Glycogen synthase kinase-3 beta (Homo sapiens) (P49841 whole entry, looked up): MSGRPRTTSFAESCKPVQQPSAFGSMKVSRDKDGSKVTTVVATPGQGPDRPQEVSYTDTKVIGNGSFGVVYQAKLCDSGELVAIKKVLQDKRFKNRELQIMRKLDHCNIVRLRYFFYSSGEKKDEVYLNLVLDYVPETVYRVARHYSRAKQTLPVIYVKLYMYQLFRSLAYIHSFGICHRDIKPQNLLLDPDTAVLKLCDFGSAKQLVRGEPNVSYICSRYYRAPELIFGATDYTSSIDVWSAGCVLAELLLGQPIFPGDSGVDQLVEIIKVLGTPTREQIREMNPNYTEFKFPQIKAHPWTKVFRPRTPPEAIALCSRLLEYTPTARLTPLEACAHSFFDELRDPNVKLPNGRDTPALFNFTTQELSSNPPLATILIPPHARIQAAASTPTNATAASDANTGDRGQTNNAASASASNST
Chain of Dual specificity tyrosine-phosphorylation-regulated kinase 1B (Homo sapiens) (Q9Y463 whole entry, looked up): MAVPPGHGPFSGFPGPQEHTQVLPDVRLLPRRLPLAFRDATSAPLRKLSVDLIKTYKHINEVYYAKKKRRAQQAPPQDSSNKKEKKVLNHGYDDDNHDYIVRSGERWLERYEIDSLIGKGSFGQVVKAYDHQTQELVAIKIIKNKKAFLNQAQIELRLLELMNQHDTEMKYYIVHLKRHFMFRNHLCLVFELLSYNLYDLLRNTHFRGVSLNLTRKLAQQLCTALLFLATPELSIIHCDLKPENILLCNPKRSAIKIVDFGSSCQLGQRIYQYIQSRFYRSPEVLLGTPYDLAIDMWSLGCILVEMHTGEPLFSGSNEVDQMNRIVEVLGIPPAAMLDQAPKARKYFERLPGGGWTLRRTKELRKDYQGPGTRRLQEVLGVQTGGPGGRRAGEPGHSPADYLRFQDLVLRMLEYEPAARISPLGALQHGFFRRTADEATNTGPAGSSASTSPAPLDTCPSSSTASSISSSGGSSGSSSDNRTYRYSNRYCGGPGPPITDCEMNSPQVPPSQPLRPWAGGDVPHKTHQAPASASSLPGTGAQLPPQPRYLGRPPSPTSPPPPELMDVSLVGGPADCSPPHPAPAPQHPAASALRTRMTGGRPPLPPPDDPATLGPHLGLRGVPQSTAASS
Chain of Dual specificity protein kinase CLK3 (Homo sapiens) (P49761 whole entry, looked up): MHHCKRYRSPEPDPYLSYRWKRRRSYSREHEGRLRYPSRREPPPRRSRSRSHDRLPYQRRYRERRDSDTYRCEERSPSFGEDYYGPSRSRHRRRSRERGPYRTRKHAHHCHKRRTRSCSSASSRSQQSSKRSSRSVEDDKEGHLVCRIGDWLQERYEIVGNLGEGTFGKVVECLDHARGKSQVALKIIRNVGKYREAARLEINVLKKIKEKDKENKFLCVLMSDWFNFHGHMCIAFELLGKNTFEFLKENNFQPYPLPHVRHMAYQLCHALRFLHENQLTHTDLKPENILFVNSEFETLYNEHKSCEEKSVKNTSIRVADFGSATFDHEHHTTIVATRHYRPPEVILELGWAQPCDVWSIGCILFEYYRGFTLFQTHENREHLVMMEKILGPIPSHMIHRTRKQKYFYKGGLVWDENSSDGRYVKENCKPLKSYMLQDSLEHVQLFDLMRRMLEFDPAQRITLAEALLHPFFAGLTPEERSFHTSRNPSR

On to `O=C1Nc2ccc(-c3cccnc3)cc2C1=Cc1cc(Br)c(O)c(Br)c1`, for which the inhibition stood at 38.6% in assay [1]; 21.7% in assay [2]; 63.5% in assay [3]; 9% in [4]; 46.7% in assay [5]; 3.53% in [6]. Further, the inhibition in assay [7] is 15.5%; in assay [8], 4.28%; in [9], 26.1%; in assay [10], 3.87%.

Consider `COC(=O)c1cncc(/C=C/c2c(C)cc(O)cc2C)c1`, for which the inhibition in assay [1] came to 3.16%; in assay [2], 2.81%; in assay [3], 7.4%; in assay [4], 0.83%; in [5], 4.47%; in [6] it was 3.09%. In addition, the inhibition in assay [7] was 4%; in [8] it was 7.07%; in [9], 14.3%; in [10], 6.58%.

`Nc1nccc(-c2c(-c3ccc(F)cc3)ncn2CCCN2CCOCC2)n1`: the inhibition in assay [1] amounted to 1.24%; in [2] it was 2.64%; in assay [3] it was 3.19%; in assay [4], 0.74%; in [5], 0.15%; in assay [6], 3.1%. Further, the inhibition in [7] is 4.1%; in assay [8], 1.73%; in assay [9] it was 4.53%; in assay [10] it was 0.93%.

`c1ccc(Nc2ncc(-c3ccccc3)o2)cc1`: the inhibition was 1.62% in [1]; 3.02% in assay [2]; 2.66% in assay [3]; -0.02% in [4]; 1.13% in [5]; 4.52% in assay [6]. Further, the inhibition in assay [7] came to 5.66%; in assay [8], 4.96%; in assay [9] it was 15.8%; in assay [10] it was 5.53%.

With `O=C(Nc1ccc(Oc2ccc3[nH]c(NC(=O)c4ccco4)nc3c2)cc1)Nc1cc(C(F)(F)F)ccc1F`, the inhibition is -2.83% in assay [1]; -3.75% in assay [2]; -1.33% in [3]; -3.67% in [4]; -1.57% in [5]; 0.62% in assay [6]. The inhibition in [7] is 0.74%; in [8], -1.87%; in assay [9], 2.71%; in assay [10] it was -2.51%.

Consider `OCc1ccc(-c2nc(-c3ccccn3)c(-c3ccc4c(c3)OCO4)[nH]2)cc1`, for which the inhibition in [1] was 2.95%; in [2], 1.82%; in assay [3] it was 4.86%; in assay [4] it was 0.33%; in assay [5] it was 0.97%; in assay [6], 2.62%. Besides, the inhibition in assay [7] turned out to be 3.63%; in assay [8], 2.15%; in [9], 4.5%; in assay [10], 2.21%.

Consider `Cc1ccc2c(-c3ccnc(Nc4cccc(C(F)(F)F)c4)n3)c(-c3ccccc3)nn2n1`, for which the inhibition in assay [1] came to 2.3%; in assay [2] it was 3.65%; in assay [3], 2.62%; in assay [4], 1.3%; in assay [5], 2.46%; in [6], 4.31%. Also, the inhibition was determined as 5.83% in assay [7], 22.6% in [8], 68.5% in assay [9] and 35.7% in assay [10].

As for `Cc1nc(-c2ccccc2)n2nc(NCCCN3CCOCC3)ncc12`, the inhibition in assay [1] came out at 1.74%; in assay [2], 1.71%; in assay [3] it was 19%; in assay [4], 1.12%; in [5], 7.26%; in assay [6], 1.55%. Also, the inhibition in [7] amounted to 5.9%; in [8], 5.02%; in assay [9] it was 13.1%; in assay [10], 4.78%.

As for `Cc1ccc(O)cc1Nc1ccnc2ccc(S(C)(=O)=O)cc12`, the inhibition was 3.42% in [1]; 4.16% in assay [2]; 12.6% in [3]; 0.55% in assay [4]; 2.94% in assay [5]; 3.03% in assay [6]. Also, the inhibition in [7] stood at 4.88%; in [8], 2.64%; in [9] it was 1.72%; in assay [10] it was 1.89%.

As for `FC(F)(F)c1ccc(-c2nn3ncccc3c2-c2ccnc(Nc3ccc4c(c3)OCCO4)n2)cc1`, the inhibition in assay [1] is 5.27%; in [2] it was 5.25%; in assay [3], 6.32%; in [4], 4.87%; in assay [5], 5.88%; in assay [6] it was -0.81%. Also, the inhibition in [7] was determined as 0.53%; in assay [8], 6.66%; in assay [9], 6.68%; in [10], 7.6%.

Regarding `COc1cc2ncnc(Nc3ccc4c(cnn4Cc4ccccc4)c3)c2cc1OC`, the inhibition in assay [1] is 0.4%; in [2], 2.51%; in assay [3], 2.6%; in assay [4] it was -2.48%; in [5], 0.09%; in assay [6] it was 2.37%. Moreover, the inhibition in [7] was determined as 2.95%; in assay [8], 4.71%; in assay [9] it was 6.57%; in assay [10] it was 4.13%.

As to `CC(C)c1ccc2c(c1)NC(=O)/C2=N/Nc1ccc(S(N)(=O)=O)cc1`, the inhibition in [1] is -0.08%; in [2], 0.62%; in assay [3], 2.99%; in [4], 3.56%; in assay [5], 4.99%; in [6], 0.96%. Besides, the inhibition in assay [7] was -0.44%; in assay [8], 4.22%; in assay [9], 16.5%; in assay [10], 4.19%.

Regarding `Oc1cccc(-c2nc(-c3ccccc3)[nH]c2-c2ccncc2)c1`, the inhibition in [1] came out at 2.52%; in [2], 2.29%; in assay [3], 8.77%; in [4], 1.25%; in assay [5], 7.99%; in assay [6] it was 2.63%. In addition, the inhibition in assay [7] worked out at 5.4%; in assay [8] it was 5.29%; in assay [9], 14.8%; in [10], 5.61%.

For the compound `COc1cccc(-n2ncc3c(N/N=C/c4ccc(C)cc4)ncnc32)c1`, the inhibition in [1] was determined as 1.46%; in assay [2], 5.94%; in assay [3], 16.5%; in assay [4], 3.97%; in assay [5] it was 11.3%; in [6] it was 5.76%. The inhibition was found to be 13.6% in [7], 19.4% in assay [8], 55.6% in assay [9] and 13.1% in assay [10].

On to `COc1cc(/C=N/Nc2ncnc3c2cnn3C(C)C)ccc1O`, for which the inhibition in assay [1] turned out to be 31.6%; in assay [2], 1.4%; in [3], 8.18%; in assay [4], 0.35%; in [5], 7.69%; in [6] it was 1.46%. The inhibition in [7] was 5.67%; in assay [8] it was 6.47%; in [9] it was 37.4%; in assay [10], 4.9%.

In the case of `COc1cc(Nc2nccc(-c3cnn4ncccc34)n2)cc(OC)c1`, the inhibition in [1] was determined as 77.3%; in assay [2] it was 85%; in assay [3], 91.2%; in [4], 87.4%; in assay [5], 92.4%; in assay [6], 5.46%. Further, the inhibition in assay [7] stood at 30.2%; in assay [8], 49.7%; in assay [9], 86.8%; in [10] it was 60.2%.

For the compound `CN(c1ccc(NC(=O)Nc2ccc(OC(F)(F)F)cc2)cc1)c1ccnc(Nc2cccc(S(N)(=O)=O)c2)n1`, the inhibition in [1] is 1.99%; in assay [2], 1.32%; in assay [3] it was 1.5%; in assay [4], -2.14%; in [5], -0.44%; in assay [6] it was 2.23%. In addition, the inhibition worked out at 3.14% in assay [7], 2.09% in assay [8], 9.4% in [9] and 0.92% in assay [10].
